In ChEMBL document CHEMBL4513216, “Probing the Open Global Health Chemical Diversity Library for Multistage-Active Starting Points for Next-Generation Antimalarials” (ACS Infect Dis, 2020):
About 8,600 (12%) of roughly 69,000 compounds showed an effect of 50% or more. The list comes from a sample in which strong results are over-represented; it also holds similar structures and randomly drawn compounds.

test system: Plasmodium berghei; test: Screen against P. berghei liver stage (PbLuc), transformed with Luciferase, at 10uM; assay type: functional, HepG2; settings: tested at 10 uM

| Structure (SMILES) | INHIBITION |
| --- | --- |
| CCc1cnc(CN(C(C)=O)C2CCN(CC3(O)CCCCC3)C2)o1 (stereo not drawn) | 5.9% |
| CSc1ccccc1C(=O)N1CCN(C)C2(CCC(=O)N(C)CC2)C1 (stereo not drawn) | 46.7% |
| COc1ccccc1OC1CCN(C(=O)CCCN2CCOCC2)CC1 | 23.8% |
| Cc1nc(NC(=O)c2ccc(-n3ncc(C#N)c3N)cc2)sc1C | 50.3% |
| CS(=O)(=O)N1CCC2(CN(C(=O)c3cccnc3)C2)C1 | 33.5% |
| Cc1oncc1C(=O)N1CC[C@H]2[C@@H]1CCC(=O)N2CC1CCOCC1 | 56.4% |
| O=C(CN1CCS(=O)(=O)CC1)NC1CCCOc2ccccc21 (stereo not drawn) | 63.6% |
| CC(=O)N1C[C@H](NC(=O)c2ccnc(N)c2)[C@@H](C(C)C)C1 | 19.1% |
| O=C(CCCNc1ncccn1)Nc1ccc(Cn2cncn2)cc1 | 45.9% |
| CC(C)N(CC1CCCN(Cc2ccon2)C1)C(=O)OC(C)(C)C (stereo not drawn) | 39.9% |
| Cc1cc(C(=O)NCc2cccs2)c2c(C3CCCN3)noc2n1 (stereo not drawn) | 29.2% |
| O=c1cc(-c2ccccc2)nc2n1CCCCC2 | 49% |
| CCOc1ncccc1C(=O)N1CCCC(n2nc(C)cc2C)C1 (stereo not drawn) | 0.0996% |
| COc1cccc(CN2CC(O)CN(C(=O)C(C)(C)C)CC2=O)c1OC (stereo not drawn) | 58.5% |
| Cc1nnc(NCC2(c3ccccc3)CC2)c(C#N)c1C | 9.48% |
| Cn1[nH]c(CNc2cccc(Cl)c2)nc1=O | -0.473% |
| COc1cccc(C(C(=O)O)N(C)Cc2ccc(C)o2)c1 (stereo not drawn) | 46.7% |
| CCN(Cc1ccncc1)c1nc(C)nc2oc(C)nc12 | 40.6% |
| CN(C)CCCN(C)C1CCN(c2cccc(-c3cscn3)c2)CC1 | 52.2% |

| Structure (SMILES) | INHIBITION |
| --- | --- |
| O=C(N1CCCC1)N1C[C@@H](OCc2cccnc2)[C@H]2OCCC[C@H]21 | -55.7% |
| Cc1cnc(N2C[C@@H]3[C@@H](C2)OCC(=O)N3CC(C)C)nc1 | 40.8% |
| O=C(NCc1ccc2c(c1)OCO2)Nc1cccnc1N1CCCC1 | -4.94% |
| CCn1cnnc1C1CCN(C(=O)c2cccc(N(C)C)c2)CC1 | 39.7% |
| CN(C)[C@@H]1CN(C(=O)COc2cccc(F)c2)C[C@H]1O | 54.5% |
| NC(=O)C1CCCN(Cc2c(-c3ccco3)[nH]c3ncccc23)C1 (stereo not drawn) | 61.4% |
| O=C(CCNc1ncccn1)N1CCN(c2nccs2)CC1 | 45.7% |
| Cc1c(C(=O)NCCN2C(=O)CCC2=O)sc2ccc(F)cc12 | -64.6% |
| CN(C)c1nc2n(c(=O)n1)CCN2C(=O)Nc1ccc(Cl)c(Cl)c1 | 28.4% |
| Cc1ccc(CN(CCN(C)C)C(=O)Nc2ccc(C)c(C#N)c2)s1 | 60% |
| O=C(O)CN(Cc1ccsc1)CC1CCCO1 (stereo not drawn) | 8.7% |
| Cc1nc(NCC2CC2)nc2c1COCC21CCN(C(=O)NC(C)C)C1 (stereo not drawn) | 29.9% |
| CC(C(=O)Nc1ccc(N2CCCC2)nc1)n1cccn1 (stereo not drawn) | 9.54% |
| CN(C)Cc1ccnc(C2CN(Cc3c(F)cccc3F)CCO2)n1 (stereo not drawn) | 8.53% |
| O=C(CCOc1ccccc1F)N1CCCCC1Cn1cccn1 (stereo not drawn) | -21.5% |
| Cn1cnnc1C1CCCN(C(=O)c2cc(C3CC3)on2)C1 (stereo not drawn) | 5.15% |
| Cc1nccn1CCCN1CCCC(c2ccccc2)C1 (stereo not drawn) | 49.4% |
| CC(C)c1nnc(NC(=O)CN2C(=O)c3ccccc3NC2C(C)C)s1 (stereo not drawn) | 19.4% |
| CCn1cc(CN2CCN(CC(O)c3ccc(C)cc3C)CC2)cn1 (stereo not drawn) | 5.11% |
